# Assay results from PubChem BioAssay AID1159580 (chemical genetic matrix, 2015).
# Hit rate of the full screen: of about 5,500 compounds, about 2,000 (36%) were called active. Roughly 18% stayed inconclusive and do not appear here. This is one part of the list. Unmarked numbers belong to inactive results. Cut-off read from the data, not from the text of the source: active = normalized growth mostly below about 0.91 (no sharp cut-off); inconclusive = no clear call, values can overlap the other calls; inactive = mostly above about 0.92.
# Test: chemical genetic growth profiling, strain panel (AID 1159580);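 note: tested at 20 µM; growth read once vehicle control cultures reached saturation at 30 °C; 1 = growth at the plate median or of vehicle wells; lower values mean less growth of the strain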
# Conditions: S. cerevisiae deletion strains, growth OD
compound,measurement,setting,value
CC1(C)CC2C1CC[C@]1(C)CCC3C(C(=O)O)CC(=O)O[C@@]32C1 (stereo partly drawn),normalized growth,"locus YAL021C, strain ccr4, stronger effect = lower value",1.07
same,normalized growth,"locus YAL026C, strain drs2, stronger effect = lower value",1.07
same,normalized growth,"locus YAL030W, strain snc1, stronger effect = lower value",1.04
same,normalized growth,"locus YBL061C, strain skt5, stronger effect = lower value",1.03
same,normalized growth,"locus YBR009C, strain hhf1, stronger effect = lower value",1.03
same,normalized growth,"locus YBR023C, strain chs3, stronger effect = lower value",1.02
same,normalized growth,"locus YBR171W, strain sec66, stronger effect = lower value",1.07
same,normalized growth,"locus YBR231C, strain swc5, stronger effect = lower value",1.06
same,normalized growth,"locus YBR279W, strain paf1, stronger effect = lower value",1.01
same,normalized growth,"locus YCL011C, strain gbp2, stronger effect = lower value",1.03
same,normalized growth,"locus YCL016C, strain dcc1, stronger effect = lower value",1.06
same,normalized growth,"locus YCL061C, strain MRC1, stronger effect = lower value",1.03
same,normalized growth,"locus YCR088W, strain abp1, stronger effect = lower value",1.03
same,normalized growth,"locus YDL005C, strain med2, stronger effect = lower value",1.04
same,normalized growth,"locus YDL040C, strain nat1, stronger effect = lower value",1.05
same,normalized growth,"locus YDR001C, strain nth1, stronger effect = lower value",1.04
same,normalized growth,"locus YDR069C, strain doa4, stronger effect = lower value",1.06
same,normalized growth,"locus YDR137W, strain rgp1, stronger effect = lower value",1.04
same,normalized growth,"locus YDR159W, strain sac3, stronger effect = lower value",1.05
same,normalized growth,"locus YDR195W, strain ref2",1.06
same,normalized growth,"locus YDR297W, strain sur2, stronger effect = lower value",1.05
same,normalized growth,"locus YDR334W, strain swr1, stronger effect = lower value",1.09
same,normalized growth,"locus YDR335W, strain msn5, stronger effect = lower value",1.15 [resistant] (active)
same,normalized growth,"locus YDR392W, strain spt3, stronger effect = lower value",1.14
same,normalized growth,"locus YEL003W, strain gim4, stronger effect = lower value",1.02
same,normalized growth,"locus YEL037C, strain rad23, stronger effect = lower value",1.06
same,normalized growth,"locus YEL061C, strain CIN8 (second series), stronger effect = lower value",1.04
same,normalized growth,"locus YER015W, strain faa2, stronger effect = lower value",1.02
same,normalized growth,"locus YER016W, strain bim1, stronger effect = lower value",1.04
same,normalized growth,"locus YER111C, strain swi4, stronger effect = lower value",1.01
same,normalized growth,"locus YER155C, strain BEM2 (second series), stronger effect = lower value",1.04
same,normalized growth,"locus YFR010W, strain ubp6, stronger effect = lower value",1.09
same,normalized growth,"locus YGL167C, strain pmr1, stronger effect = lower value",1.05
same,normalized growth,"locus YGL173C, strain kem1, stronger effect = lower value",1.03
same,normalized growth,"locus YGL227W, strain vid30, stronger effect = lower value",1.02
same,normalized growth,"locus YGL240W, strain doc1, stronger effect = lower value",1.06
same,normalized growth,"locus YGL253W, strain hxk2, stronger effect = lower value",1.06
same,normalized growth,"locus YHR013C, strain ard1, stronger effect = lower value",1.05
same,normalized growth,"locus YHR027C, strain rpn1, stronger effect = lower value",1.03
same,normalized growth,"locus YHR030C, strain SLT2, stronger effect = lower value",1
same,normalized growth,"locus YHR079C, strain IRE1, stronger effect = lower value",1
same,normalized growth,"locus YHR142W, strain chs7, stronger effect = lower value",1.05
same,normalized growth,"locus YJL092W, strain hpr5, stronger effect = lower value",1.07
same,normalized growth,"locus YJL095W, strain BCK1 (second series), stronger effect = lower value",1.04
same,normalized growth,"locus YJL095W, strain BCK1, stronger effect = lower value",0.99
same,normalized growth,"locus YJL115W, strain asf1, stronger effect = lower value",1.06
same,normalized growth,"locus YJL129C, strain trk1, stronger effect = lower value",1.09
same,normalized growth,"locus YJL154C, strain vps35, stronger effect = lower value",1.05
same,normalized growth,"locus YJL164C, strain tpk1, stronger effect = lower value",1.02
same,normalized growth,"locus YJL166W, strain qcr8, stronger effect = lower value",1.05
same,normalized growth,"locus YJL187C, strain SWE1, stronger effect = lower value",1.03
same,normalized growth,"locus YJR066W, strain TOR1, stronger effect = lower value",0.942
same,normalized growth,"locus YKL160W, strain elf1, stronger effect = lower value",1.05
same,normalized growth,"locus YKR026C, strain gcn3, stronger effect = lower value",1.02
same,normalized growth,"locus YKR091W, strain srl3, stronger effect = lower value",1.04
same,normalized growth,"locus YLL001W, strain dnm1, stronger effect = lower value",1.07
same,normalized growth,"locus YLL026W, stronger effect = lower value",1.01
same,normalized growth,"locus YLL041C, strain sdh2, stronger effect = lower value",1.01
same,normalized growth,"locus YLR027C, strain aat2, stronger effect = lower value",1.04
same,normalized growth,"locus YLR113W, strain HOG1, stronger effect = lower value",0.98
same,normalized growth,"locus YLR221C, strain rsa3, stronger effect = lower value",1.02
same,normalized growth,"locus YLR258W, strain gsy2, stronger effect = lower value",1.1 [resistant] (active)
same,normalized growth,"locus YLR262C, strain YPT6 (second series), stronger effect = lower value",1.07
same,normalized growth,"locus YLR320W, strain mms22, stronger effect = lower value",1.05
same,normalized growth,"locus YLR342W, strain FKS1, stronger effect = lower value",1.02
same,normalized growth,"locus YLR357W, strain rsc2, stronger effect = lower value",1.13
same,normalized growth,"locus YLR370C, strain arc18, stronger effect = lower value",1.03
same,normalized growth,"locus YLR384C, strain iki3, stronger effect = lower value",1.01
same,normalized growth,"locus YML120C, strain ndi1, stronger effect = lower value",1.04
same,normalized growth,"locus YMR058W, strain fet3, stronger effect = lower value",1.03
same,normalized growth,"locus YMR125W, strain sto1, stronger effect = lower value",1.06
same,normalized growth,"locus YMR129W, stronger effect = lower value",1.05
same,normalized growth,"locus YMR205C, strain PFK2, stronger effect = lower value",1.04
same,normalized growth,"locus YMR231W, strain pep5, stronger effect = lower value",1.03
same,normalized growth,"locus YNL071W, strain lat1, stronger effect = lower value",1.04
same,normalized growth,"locus YNL183C, strain NPR1, stronger effect = lower value",0.931
same,normalized growth,"locus YNL209W, strain ssb2, stronger effect = lower value",1.01
same,normalized growth,"locus YNL322C, strain KRE1 (second series), stronger effect = lower value",1.02
same,normalized growth,"locus YNR049C, strain mso1, stronger effect = lower value",1.05
same,normalized growth,"locus YOR001W, strain rrp6, stronger effect = lower value",1.06
same,normalized growth,"locus YOR070C, strain gyp1, stronger effect = lower value",1.14 [resistant] (active)
same,normalized growth,"locus YOR080W, strain dia2, stronger effect = lower value",1.1 [resistant] (active)
same,normalized growth,"locus YOR083W, strain WHI5, stronger effect = lower value",1.08
same,normalized growth,"locus YOR106W, strain vam3, stronger effect = lower value",1.05
same,normalized growth,"locus YOR231W, strain MKK1, stronger effect = lower value",0.985
same,normalized growth,"locus YOR265W, strain rbl2, stronger effect = lower value",1.05
same,normalized growth,"locus YOR270C, strain vph1, stronger effect = lower value",1.14
same,normalized growth,"locus YOR290C, strain snf2, stronger effect = lower value",1.18 [resistant] (active)
same,normalized growth,"locus YPL051W, strain arl3, stronger effect = lower value",1.03
same,normalized growth,"locus YPL078C, strain atp4, stronger effect = lower value",1.07
same,normalized growth,"locus YPL106C, strain sse1, stronger effect = lower value",1.11
same,normalized growth,"locus YPL240C, strain hsp82, stronger effect = lower value",1.02
same,normalized growth,"locus YPL256C, strain CLN2, stronger effect = lower value",0.967
